JMJD2A Tudor inh – blocks the human JMJD2A Tudor domain. 390,000 tested, 4.4% active. Potency, µM (doses to about 114 µM), hits mostly inhibitors. AlphaScreen JMJD2A-Tudor / H3K4me3 peptide binding; further: nearly all actives have a fitted effect of over 50% in size
PLK1 PBD block – PLK1 (human) polo-box domain binding inhibition | P53350 | Plk1 PBD binding of FITC phosphopeptide, fluorescence polarization | Potency, µM, actives largely listed as inhibitors | 360,000 tested, 2.8% active | AID 720504; further: series mostly up to about 57 µM; nearly all actives have a fitted effect of over 65% in size
HP1b chromo inh – inhibitors of HP1-beta chromodomain binding to methylated histone tails. P83916. AlphaScreen HP1-beta / biotin-H3K9me3 peptide binding. Potency, µM (highest dose often 114 µM), usual class: inhibitors. 390,000 tested, 0.56% active; further: nearly all actives have a fitted effect of over 70% in size
Target sequence (P83916 whole entry, looked up): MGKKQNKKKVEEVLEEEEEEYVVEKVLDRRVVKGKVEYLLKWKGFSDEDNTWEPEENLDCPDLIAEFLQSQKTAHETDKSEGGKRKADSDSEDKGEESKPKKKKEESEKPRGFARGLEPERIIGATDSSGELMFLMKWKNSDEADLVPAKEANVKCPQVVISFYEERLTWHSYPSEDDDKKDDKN
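AlphaScreen: HP1-beta (50 nM) preformed 30 min with biotin-H3(1-18)K9me3 peptide (50 nM) in PBS pH 7.4, 0.01% Tween-20. Compound added for 30 min at RT, then streptavidin donor/nickel chelate acceptor beads (10 ug/mL) for 30 min.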
G9a block – G9a (human) methyltransferase inhibition; Q96KQ7; Potency, µM (highest dose often 102 µM), hits mostly inhibitors; AID 504332; 350,000 tested, 8.8% active; G9a H3K9 monomethylation, AlphaScreen, 2 h; further: nearly all actives have a fitted effect of over 75% in size
Target sequence (Q96KQ7 913-1193 limits assumed): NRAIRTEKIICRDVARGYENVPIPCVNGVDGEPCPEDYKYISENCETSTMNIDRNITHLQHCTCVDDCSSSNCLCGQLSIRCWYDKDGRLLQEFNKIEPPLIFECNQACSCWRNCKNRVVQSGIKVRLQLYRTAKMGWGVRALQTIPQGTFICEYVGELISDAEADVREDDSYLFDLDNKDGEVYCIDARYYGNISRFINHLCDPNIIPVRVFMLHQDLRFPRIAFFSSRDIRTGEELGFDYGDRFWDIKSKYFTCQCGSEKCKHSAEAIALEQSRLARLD
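Readings reflect AlphaScreen signal from monomethyl-H3K9 antibody detection. HMT at 20 nM; substrate b-H3K9 500 nM; cofactor SAM 20 uM; 2 h RT reaction; compounds tested as titrations in qHTS with 15 min preincubation.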
Sfp inh – Sfp phosphopantetheinyl transferase inhibition | Biochemical Sfp PPTase activity, qHTS | Potency, µM, actives largely listed as inhibitors | 310,000 tested, 3.5% active | AID 1490;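 further: the enzyme is Sfp with the accession as filed and its product quenches rhodamine fluorescence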
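Fluorescence-quenching assay with 15 nM Sfp, 5 uM rhodamine-CoA and 12.5 uM BHQ-2-labelled ybbR peptide in pH 7.6 Hepes/MgCl2 buffer. Enzyme was pre-incubated with compound for 15 min at room temperature. Rate was taken from the 30-min fluorescence change (525/598 nm).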
BAZ2B block – blocks human BAZ2B; Q9UIF8; AlphaScreen BAZ2B-H3K14Ac peptide displacement; Potency, µM (top dose mostly 114 µM), actives largely listed as inhibitors; 360,000 tested, 4.4% active; AID 504333; further: nearly all actives have a fitted effect of over 60% in size
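BAZ2B (50 nM) with biotin-H3(5-23)K14Ac peptide (50 nM) in PBS pH 7.4, 0.01% Tween-20, preformed 30 min, then compound 30 min at room temperature; top concentration 110uM. AlphaScreen streptavidin donor/nickel chelate acceptor beads (10 ug/mL final), 20 min dark, signal read.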
A number is an active result; i = inactive; ? = inconclusive; nt = no result given; [ ] = another dose, or the depositor's remark. An excerpt weighted towards active compounds, which were near 12% of everything screened. The call rests on the fitted dose curve; in most records, active means well fitted curve in the direction sought with a large enough effect; inconclusive means small, poorly fitted or top-dose-only effect, or another doubt; inactive means no such curve, though single readings can be large; an effect the other way counts as inactive or inconclusive.

SMILES | JMJD2A Tudor inh | PLK1 PBD block | HP1b chromo inh | G9a block | Sfp inh | BAZ2B block
Cc1cc(C(=O)NNc2ccc(C)c(C)c2)no1 | i | i | i | 2.51µM | i | i
COC(=O)[C@@]1(Cc2ccc(F)cc2)[C@H]2c3cc(C(=O)N(C)C)n(Cc4cccc5ccccc45)c3C[C@H]2CN1C(=O)c1ccccc1 | nt | nt | nt | nt | i | nt
CCCc1c(C)c2cccc(C)c2[nH]c1=O | i | i | i | i | i | i
CCOC(=O)c1cc(C#N)c(SCc2cccc3ccccc23)nc1C | i | i | i | i | i | i
COc1ccccc1NC(=O)C(Sc1ccccc1)c1ccccc1 (stereo not given) | i | i | i | i | i | i
COc1ccc(CNC(=O)CCNS(=O)(=O)c2ccc(Br)s2)cc1 | 79.4µM | 29.9µM | i | i | i | i
O=C(O)CCCCCNC(=O)/C=C/c1ccco1 | i | i | i | i | i | i
CC(=O)Nc1ccc(S(=O)(=O)N2CCN=C2SCc2ccc([N+](=O)[O-])cc2)cc1 | i | i | i | nt | i | i
CC(C(=O)O)n1c2ccccc2c2cn[nH]c(=O)c21 (stereo not given) | i | i | i | i[0.501 µM] | i | i
CC1(C)CC(=O)c2sc(NC(=O)c3ccc4ncsc4c3)nc2C1 | i | i | i | ? | 50.1µM | i
COCCn1c(=O)c(C)nc2cnc(OC)nc21 | nt | nt | nt | i[0.501 µM] | i | nt
CC(=O)Nc1ccc(NC(=O)C(C)OC(=O)c2ccc(-n3cnnn3)cc2)cc1 (stereo not given) | i | i | i | i[2.33 µM] | nt | i
CCOc1ccccc1NC(=O)Cn1c(=O)n(-c2ccc(F)cc2)c(=O)c2c3c(sc21)CN(C(C)=O)CC3 | i | nt | i | i | nt | i
CCCOc1ccc(C(C(=O)OCCN(CC)CC)c2ccccc2)cc1 (stereo not given) | i[11.4 µM] | i | i | 8.9µM | i | 50µM
CCC(C)C(=O)Nc1nnc(-c2cccs2)s1 (stereo not given) | i | ? | i | 14µM | 50µM | i
COc1ccc(OCC(=O)Nc2ccc(S(=O)(=O)N3CCCC3)cc2)cc1 | i | i | i | i | i | i
N#Cc1c(SCC(=O)Nc2ccc(C(F)(F)F)cc2)sc2c(O)cc(=O)[nH]c12 | i | i | i | ? | ? | i
O=C(Nc1nc2c(Br)cccc2s1)C1CC1 | i | i | i | nt | i | i
CNS(=O)(=O)c1cn(CC(=O)N2CCN(c3cccc(C)c3C)CC2)cc1S(=O)(=O)NC | i | nt | i | i | nt | i
O=C1NC(=O)C(=Cc2ccco2)S1 | i | i | i | nt | nt | nt
CCn1c(=O)n(CC)c2cc(N3CCCCC3)c(NC(=O)Nc3cc(Cl)ccc3OC)cc21 | i | nt | i | ? | nt | ?
CCN(CC)CCNC(=O)c1sc2nc3n(c(=O)c2c1C)CCCCC3 | i | nt | i | i | nt | i
O=C1NC(=S)N/C1=C\c1cccc([N+](=O)[O-])c1 | i | i | i | 50.1µM | 56.2µM | i
CCOc1ccc(NC(=S)N2CCC(NC(=O)C3CCCCC3)CC2)cc1 | i | i | i | i | i | i
CCOC(=O)C1=C(CS(=O)(=O)c2ccc(C)c(C)c2)NC(=O)NC1c1ccccc1OCC (stereo not given) | ? | nt | i | i | nt | i
SMILES | JMJD2A Tudor inh | PLK1 PBD block | HP1b chromo inh | G9a block | Sfp inh | BAZ2B block
Cc1ccc(C(=O)c2sc(Nc3ccc(F)cc3)nc2N)c(C)c1 | 79µM | nt | ? | ? | nt | 40µM
O=C(c1ccccc1Cl)N1CCN(C(=O)C2CCCO2)CC1 (stereo not given) | i | i | i | i | nt | i
O=C(NCc1nnc2c(C(F)(F)F)cc(Cl)cn12)c1ccco1 | i | i | i | i | i | i
O=C(CCc1ccccc1)NNC(=S)NC(=O)c1ccccc1 | 28.2µM | 26.7µM | i | 4.47µM | ? | i
CCc1ccc(OCc2nc(-c3ccc(OC)c(OC)c3)no2)c(Br)c1 | i | nt | i | i | nt | i
COc1ccc(CCCc2nnc(SCC(=O)Nc3ccc(C)cc3C)o2)cc1 | i | nt | i | i | nt | i
COc1ccc(C2(Nc3cccc(C(=O)O)c3C)C(=O)c3ccccc3C2=O)cc1 | i | nt | i | i | nt | i
O=C1NC(=O)C(Cc2ccc(Cl)cc2)(c2ccccc2)N1 (stereo not given) | i | i | i | nt | nt | nt
CN(CC(=O)Nc1cccc(F)c1)C(=O)CNS(=O)(=O)c1ccc(N(C)C)c([N+](=O)[O-])c1 | ? | 15µM | i | 50µM | nt | 71µM
Cc1ccc(C(c2ccccc2)c2c(C)[nH]c3ccccc23)s1 (stereo not given) | i | nt | i | i | nt | i
CCOC(=O)c1sc2nc(-c3ccco3)c3c(c2c1N)CC(C)(C)OC3 | i | ? | i | ? | 8.91µM | i
CN1CCC(N(C)C(=O)/C=C/c2cn(-c3ccccc3)nc2-c2cccs2)CC1 | ? | i | i | i | ? | i
CC1CCC(C(C)C)C(OC(=O)C[n+]2cccc(C(N)=O)c2)C1 (stereo not given) | ? | 2.38µM | i | i | i | i
FC(F)(F)c1ccc(C2Nc3cccc4cccc(c34)N2)cc1 | ? | i | i | 35.5µM | i | 39.8µM
COc1cc(OC)c2ccc(=O)oc2c1C(CCN1CCN(c2ccccc2)CC1)c1ccc(N(C)C)cc1 (stereo not given) | 22.4µM | i | ? | i | i | 35.5µM
C#CCOCCOCCOCCNc1nc(N2CCN(C(=O)[C@H](CCC(=O)O)n3cc(C(N)CO)nn3)CC2)nc(N2CCN(C(=O)[C@H](Cc3ccc(O)cc3)n3cc(C(N)CC(C)C)nn3)CC2)n1 (stereo not given in full) | nt | nt | nt | ? | i | 32µM
N#Cc1c(/N=C/c2cccs2)sc2c1CCCCC2 | 39.8µM | i | ? | 14.1µM | i | 8.91µM
CCC(C)NCCOc1ccc(Br)cc1 (stereo not given) | 3.55µM | i | ? | 12.6µM | i | ?
COc1ccc(Cl)cc1C(=O)NNC(=O)C1COc2ccccc2O1 (stereo not given) | 22.4µM | 23.8µM | i | i | i | i
Nn1c(SCC(=O)Nc2ccccc2Oc2ccccc2)nnc1C1CC1 | i | i | i | 50.1µM | nt | i
CN(Cc1ccc(OCC(O)CN(C)Cc2ccccc2)cc1)Cc1nccn1C (stereo not given) | i | i | i | i | i | ?
COc1ccc(N2CCN(C(=O)C(Cc3ccccc3)n3cccc3)CC2)cc1 (stereo not given) | 56µM | i | ? | 40µM | i | 28µM
CCOC(=O)C1CCN(Cc2ccc(F)cc2)CC1 | 3.98µM | i | ? | ? | i | i
Nc1nnc(CC(=O)N/N=C/c2cccc([N+](=O)[O-])c2)s1 | i | i | i | i[12.7 µM] | 50µM | i
COc1cccc(NC(=O)C2CCN(S(=O)(=O)c3cc(-c4noc(C)n4)ccc3C)CC2)c1 | i | nt | i | i | nt | i
c1ccc(C2=NNC(=NCc3ccc4c(c3)OCO4)SC2)cc1 | i | ? | i | 40µM | i | i
COC(=O)/C=C1/SC(=NC(=O)c2cccc([N+](=O)[O-])c2)NC1=O | i | ? | i | 20µM | i | ?
COc1ccccc1-c1cc(-c2ccc(C)cc2)nc(SCc2nnc(-c3ccccc3)o2)c1C#N | i | 21µM | i | 11µM | ? | i
